Source: PubChem BioAssay
Records with an inconclusive call do not appear. Activity calls are given as the source filed them. Unless noted, cut-off not given; nearly all actives show AC50 up to about 30 µM.

Experiments:
[1] = viability loss in pontine glioma line – cell-based, SU-DIPG-XIII, MIPE4.0, CellTiter-Glo, qHTS, dose response (AID 1347061; cut-off not given, nearly all actives have AC50 up to about 37 µM;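 further: cells exposed to compound for 48 hours before readout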); settings: CellTiter-Glo ATP luminescence
[2] = viability loss with induced miR-34 in A549 – imaging, A549 dox-inducible miR-34, nuclei and caspase counts, primary screen (AID 1347080;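 active means compounds whose cell count with miR-34 switched on is under 0.7 times the count with it off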); settings: A549 miR-34 inducible, Hoechst nuclei count, 48 h
[3] = viability loss in pontine glioma line – cell-based, JHH-DIPG-1, MIPE4.0, CellTiter-Glo, qHTS, dose response (AID 1347062; cut-off not given, nearly all actives have AC50 up to about 27 µM;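 on AC50: cells exposed to compound for two days before readout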); settings: JHH-DIPG-1 viability, CellTiter-Glo ATP luminescence
[4] = viability loss in pontine glioma line – cell-based, SU-DIPG-IV, MIPE4.0, CellTiter-Glo, qHTS, dose response (AID 1347063); settings: CellTiter-Glo ATP luminescence;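 further: compound exposure lasted 48 hours before the viability readout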
[5] = viability loss in pontine glioma line – cell-based, SU-DIPG-XXV, MIPE5.0, CellTiter-Glo, qHTS, dose response (AID 1347065; cut-off not given, nearly all actives have AC50 up to about 26 µM;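 further: cells exposed to compound for 48 hours before ATP readout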); settings: CellTiter-Glo ATP luminescence
[6] = JHH-DIPG-1 glioma cell viability, MIPE5.0 library, CellTiter-Glo luminescence, qHTS (AID 1347067; cut-off not given, nearly all actives have AC50 up to about 26 µM;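 further: cells exposed to compound for 48 hours before readout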); settings: JHH-DIPG-1 glioma viability, CellTiter-Glo ATP luminescence
[7] = growth inhibition of DIPG cells – cell-based, MIPE5.0 library, qHTS (AID 1347068; cut-off not given, nearly all actives have IC50 up to about 30 µM;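 on IC50: cells exposed to compound for 48 hours before viability readout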); settings: SU-DIPG-XXV viability
[8] = viability loss in pontine glioma line – cell-based, SU-DIPG-XIII, MIPE5.0, CellTiter-Glo, qHTS, dose response (AID 1347064; cut-off not given, nearly all actives have AC50 up to about 23 µM;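 on AC50: cells exposed to compound for 48 hours before the viability read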); settings: CellTiter-Glo ATP luminescence
[9] = compounds altering HSF1 focus formation in cells – imaging, Selleck Cancer Library (AID 1347162; in the data active means plate-normalised HSF1 focus index below about 0.46); settings: human cells, HSF1 nuclear foci imaging, at 10 µM; SSMD: measured here: HSF1 foci SSMD mean; cell count: measured here: cell number; plate-normalised HSF1 focus index: stronger effect = lower value
[10] = growth inhibition of DIPG cells – cell-based, MIPE4.0 library, CellTiter-Glo luminescence, qHTS (AID 1347066); settings: SU-DIPG-VI viability, CellTiter-Glo ATP luminescence;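 further: cells exposed to compound for 48 hours before readout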
[11] = MELAS cybrid and Rieske KO viability enhancers – cell-based, MELAS cybrids, Rieske KO mouse fibroblasts, CellTiter-Glo, primary screen (AID 1508586;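 active means mean z-score across replicates of 1.96 or higher in either the MELAS or the Rieske mutant cell line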;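 further: z relative to plate mean and SD of compound and empty wells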); settings: low glucose
[12] = growth inhibition, single agent or in combination, cell-based, chromothripsis tumors, cisplatin or BGB combos (AID 1671449; in the data active means inhibition above about 80%;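 further: cells exposed for 96 hours; 0% = vehicle DMSO and 100% = killing by high DMSO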); settings: LFS_MB_P medulloblastoma cells
[13] = growth inhibition, single agent and combos, cell-based, chromothripsis tumors, cisplatin or BGB combos (AID 1671450; in the data active means inhibition above about 80%;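 further: cells exposed to compound for four days; 0% = vehicle DMSO and 100% = cell killing by high DMSO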); settings: HDN33 neuroblastoma cells, stronger effect = higher value
[14] = growth inhibition, single agents and combos, ICB984, cell-based, cisplatin or BGB combos, synergistic combos for chromothripsis tumors (AID 1671451; call rule not given here;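 further: cells exposed for 96 hours before readout; 0% = vehicle DMSO and 100% = killing by high DMSO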); settings: ICB984 medulloblastoma cells, drug combinations, stronger effect = higher value
[15] = growth inhibition, single agents and combos, HTB85, cell-based, BGB or cisplatin IC20 combos, synergistic combos for chromothripsis tumors (AID 1671453; in the data active means inhibition above about 80%;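 further: cells exposed for 96 hours before readout; 0% = vehicle DMSO and 100% = high DMSO killing control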); settings: HTB85 osteosarcoma cells, drug combinations, stronger effect = higher value
[16] = growth inhibition, MDA-MB-436, cell-based, BGB or cisplatin combos, synergistic combos for chromothripsis tumors (AID 1671458; call rule not given here;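 further: cells exposed for 96 hours; 0% = vehicle DMSO and 100% = killing by high DMSO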); settings: MDA-MB-436 breast carcinoma growth inhibition, drug combinations, stronger effect = higher value
[17] = BT084 cell growth, single and combined drugs, ICGC_MB145, cisplatin and BGB IC40 combos (AID 1671461; in the data active means inhibition above about 80%;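 further: cells exposed to drugs for 96 hours; 0% = vehicle DMSO and 100% = high DMSO full killing control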); settings: BT084 medulloblastoma cells, drug combinations, stronger effect = higher value
[18] = RCMB18 cell growth, single agent and combined, cisplatin and BGB IC40 combos (AID 1671462; in the data active means inhibition above about 80%;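 further: cells exposed to compound for four days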); settings: RCMB18 medulloblastoma cells, stronger effect = higher value
[19] = CRL1545 cell growth, single agent and combined, cisplatin and BGB IC20 combos (AID 1671464; in the data active means inhibition above about 80%;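 further: cells exposed to compound for 96 hours before readout; 0% = vehicle DMSO and 100% = high DMSO killing control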); settings: CRL1545 osteosarcoma cells, stronger effect = higher value
[20] = stronger effect = lower value, cell number ratio, induced over uninduced
[21] = measured here: relative caspase fold change +Dox/-Dox
[22] = measured here: total cells with miR-34 induction, stronger effect = lower value
[23] = measured here: total cells without miR-34 induction
[24] = MELAS cybrid survival, CellTiter-Glo 48 h, stronger effect = higher value
[25] = Rieske KO mouse fibroblast survival, CellTiter-Glo 72 h
[26] = measured here: with BGB IC20 combination, at 0.5 µM
[27] = measured here: with cisplatin IC20 combination, at 0.5 µM

COC(=O)C1=CO[C@@H](O)[C@@H]2C(CO)=CC[C@H]12
outcome [1]: inactive | fold change [2, 20]: 1 (inactive) | fold change [2, 21]: 0.878 | cell count [2, 22]: 10100 | cell count [2, 23]: 10100

COc1cc(C(=O)NC2CCN(C)CC2)ccc1Nc1ncc2c(n1)N(C1CCCC1)CCC(=O)N2C(C)C
AC50 [3]: 16.6 µM (active) | AC50 [4]: 7.43 µM (active) | AC50 [5]: 23.5 µM (active) | AC50 [6]: 23.5 µM (active) | outcome [7]: inactive

C[C@@H]1C/C=C/C=C/C=C/C=C/[C@@H](O[C@@H]2O[C@H](C)[C@@H](O)[C@H](N)[C@@H]2O)C[C@@H]2O[C@](O)(C[C@@H](O)C[C@@H]3O[C@H]3/C=C/C(=O)O1)C[C@H](O)[C@H]2C(=O)O
outcome [3]: inactive

Cn1cc(-c2[nH]c3cc(NC(=O)[C@H](N)C4CCCCC4)cc4c3c2C=NNC4=O)cn1
AC50 [3]: 0.418 µM (active) | AC50 [4]: 1.18 µM (active) | AC50 [8]: 2.09 µM (active) | AC50 [5]: 1.18 µM (active) | AC50 [6]: 16.6 µM (active) | IC50 [7]: 4.68 µM (active) | SSMD [9]: -1.12 | cell count [9]: 6990 | plate-normalised HSF1 focus index [9]: 0.932 (inactive)

CC(=O)C1=C(O)C=C2Oc3c(C(C)=O)c(O)c(C)c(O)c3C2(C)C1=O (configuration not stated)
outcome [1]: inactive | outcome [10]: inactive

CN(C1CCc2c(c3ccccc3n2CC(=O)O)C1)S(=O)(=O)c1ccc(F)cc1 (configuration not stated)
outcome [1]: inactive | outcome [10]: inactive | fold change [2, 20]: 1.07 (inactive) | fold change [2, 21]: 0.901 | cell count [2, 22]: 6410 | cell count [2, 23]: 5990

COc1ccc(Cn2ccc3ccc(C(=O)NO)cc32)cc1
outcome [3]: inactive | outcome [4]: inactive | outcome [5]: inactive | outcome [10]: inactive | outcome [6]: inactive | fold change [2, 20]: 0.793 (inactive) | fold change [2, 21]: 0.954 | cell count [2, 22]: 5300 | cell count [2, 23]: 6690 | z-score [11, 24]: -0.343 (inactive) | z-score [11, 25]: 0.636

C/C=C(/C)C(=O)O[C@H]1C(C)=C[C@]23C(=O)[C@@H](C=C(CO)[C@@H](O)[C@]12O)[C@H]1[C@@H](C[C@H]3C)C1(C)C
outcome [1]: inactive | AC50 [10]: 20.9 µM (active)

CCn1c(=O)c2c(nc(/C=C/c3ccc(OC)c(OC)c3)n2C)n(CC)c1=O
outcome [3]: inactive | outcome [4]: inactive | outcome [8]: inactive | outcome [10]: inactive | outcome [6]: inactive | outcome [7]: inactive

NC(CO)(CO)CCc1ccc(Sc2cccc(OCc3ccccc3)c2)cc1Cl
AC50 [3]: 11.8 µM (active) | AC50 [4]: 11.8 µM (active) | AC50 [8]: 8.33 µM (active) | AC50 [5]: 9.34 µM (active) | AC50 [10]: 18.7 µM (active) | AC50 [6]: 9.34 µM (active)

Cc1cn2cc(C(=O)N(C)CCO)cc(N[C@@H]3CCOc4cccc(C)c43)c2n1
outcome [3]: inactive | outcome [4]: inactive | outcome [8]: inactive | outcome [10]: inactive | outcome [6]: inactive | outcome [7]: inactive

O=c1[nH]nc(OCCCc2ccc(Cl)cc2)c(NCc2cccnc2)c1Br
AC50 [3]: 23.5 µM (active) | AC50 [4]: 18.7 µM (active) | AC50 [10]: 18.7 µM (active)

NC1(Cc2ccc(Cl)cc2)CCN(c2ncnc3[nH]ccc23)CC1
AC50 [3]: 20.9 µM (active) | AC50 [4]: 11.8 µM (active) | AC50 [8]: 14.8 µM (active) | AC50 [5]: 14.8 µM (active) | fold change [2, 20]: 0.99 (inactive) | fold change [2, 21]: 0.525 | cell count [2, 22]: 7470 | cell count [2, 23]: 7540 | z-score [11, 24]: -0.165 (inactive) | z-score [11, 25]: -1.1

CC[C@@H]1/C=C(\C)C[C@H](C)C[C@H](OC)[C@H]2O[C@@](O)(C(=O)C(=O)N3CCCC[C@H]3C(=O)O[C@H](/C(C)=C/[C@@H]3CC[C@H](Cl)[C@H](OC)C3)[C@H](C)[C@@H](O)CC1=O)[C@H](C)C[C@@H]2OC
outcome [1]: inactive | outcome [10]: inactive

c1cc(N[C@@H]2CCNC2)nc(-c2cnc3ccc(-c4cn[nH]c4)cn23)c1
AC50 [3]: 11.8 µM (active) | AC50 [4]: 14.8 µM (active) | AC50 [8]: 14.8 µM (active) | AC50 [5]: 16.6 µM (active) | AC50 [10]: 18.7 µM (active) | AC50 [6]: 16.6 µM (active) | IC50 [7]: 11.8 µM (active)

CO[C@H]1/C=C/O[C@@]2(C)Oc3c(C)c(O)c4c(O)c(c(/C=N\N5CCN(C6CCCC6)CC5)c(O)c4c3C2=O)NC(=O)/C(C)=C\C=C\[C@H](C)[C@H](O)[C@@H](C)[C@@H](O)[C@@H](C)[C@H](OC(C)=O)[C@@H]1C
AC50 [3]: 0.105 µM (active) | AC50 [4]: 0.0935 µM (active) | AC50 [8]: 23.5 µM (active) | AC50 [5]: 26.3 µM (active) | IC50 [7]: 20.9 µM (active) | inhibition ([12]; at 0.5 µM, stronger effect = higher value): 5.09% (inactive) | inhibition ([12]; measured here: combination with BGB IC20, at 0.005 µM): -7.42% | inhibition ([12]; measured here: combination with BGB IC40, at 0.005 µM): -15% | inhibition ([12]; measured here: combination with BGB IC40, at 0.05 µM): -18.2% | inhibition ([12]; measured here: combination with cisplatin, at 0.5 µM, stronger effect = higher value): -6.85% | inhibition ([12]; measured here: combination with cisplatin, at 5 µM, stronger effect = higher value): 15% | inhibition ([13]; BGB combo, at 5 µM): 85.6% | inhibition ([13]; at 0.5 µM): -11.9% (inactive) | inhibition ([13]; cisplatin combo, at 5 µM): 6.46% | inhibition [13, 26]: -21.1% | inhibition [13, 27]: -18.8% | inhibition ([13]; single agent, at 5 µM): -3.56% | inhibition ([14]; BGB IC20 combo, at 0.005 µM): -21.8% | inhibition ([14]; BGB IC40 combo, at 0.005 µM): -25.4% | inhibition ([14]; BGB IC40 combo, at 0.05 µM): -16.4% | inhibition ([14]; at 0.5 µM): -17.3% (inactive) | inhibition ([14]; cisplatin combo, at 0.05 µM): -19.6% | inhibition ([14]; cisplatin combo, at 0.5 µM): -17.5% | inhibition ([14]; cisplatin combo, at 5 µM): -18.6% | inhibition ([14]; measured here: 5 uM single agent, at 5 µM): -17.8% | inhibition ([15]; at 0.5 µM): 16% (inactive) | inhibition ([15]; measured here: with BGB IC20, at 0.5 µM): 12.6% | inhibition ([15]; measured here: with BGB IC20, at 5 µM): 76.7% | inhibition ([15]; measured here: with cisplatin IC20, at 0.5 µM): 35.8% | inhibition ([15]; measured here: with cisplatin IC20, at 5 µM): 10.4% | inhibition ([15]; single agent, at 5 µM): 35.1% | inhibition ([16]; at 0.5 µM): -19% (inactive) | inhibition ([16]; measured here: BGB combination, at 0.5 µM): -15.7% | inhibition ([16]; measured here: BGB combination, at 5 µM): -5.36% | inhibition ([16]; measured here: cisplatin combination, at 0.5 µM): -40.9% | inhibition ([16]; measured here: cisplatin combination, at 5 µM): -22% | inhibition ([17]; at 0.5 µM): -28.3% (inactive) | inhibition ([17]; cisplatin combination, at 0.5 µM): -31.9% | inhibition ([17]; cisplatin combination, at 5 µM): -20.9% | inhibition ([17]; measured here: BGB IC40 combination 0.05 uM, at 0.05 µM): -25.7% | inhibition ([17]; single agent, at 5 µM): -12.9% | inhibition ([18]; at 0.5 µM): -14.8% (inactive) | inhibition ([18]; cisplatin combo, at 5 µM): 15% | inhibition ([18]; measured here: BGB IC40 combination, at 0.05 µM): -18.7% | inhibition ([18]; measured here: combination with cisplatin, at 0.5 µM): -14.5% | inhibition ([18]; single agent, at 5 µM): 27.7% | inhibition ([19]; at 0.5 µM): 4.23% (inactive) | inhibition [19, 26]: 23.5% | inhibition [19, 27]: -7.81% | inhibition ([19]; single agent, at 0.05 µM): 8.47% | inhibition ([19]; single agent, at 5 µM): 73.2%
